Records with an inconclusive call do not appear. A call without a number means that no potency is given here. The source made the active and inactive calls. Calls come from the whole dose curve; as a rule, active = well fitted cell-killing curve with a large enough effect in the repeat runs; inconclusive = weak or mixed curves, or effect the other way; inactive = no such curve, though single readings can be large or run the other way.
Potency is the fitted concentration of half-maximal effect.

A short description of this assay: qHTS assay for small molecule activators of the heat shock response signaling pathway - cell viability counter screen (AID 743209). Note: nearly all actives have a fitted effect of over 50% in size. The conditions noted are these: HSE-bla HeLa viability, CellTiter-Glo luminescence, 5 h; series mostly up to 62.6 µM. The text has this:
U.S. Tox21 Program National Center for Advancing Translational Sciences [NCATS] NIH Chemical Genomics Center [NCGC] U.S. Environmental Protection Agency [EPA] National Institutes of Environmental Health Sciences [NIEHS] National Toxicology Program [NTP] U.S. Food and Drug Administration [FDA] Tox21 Assay Overview: Various chemicals, environmental and physiological stress conditions may lead to the activation of heat shock response/ unfolded protein response (HSR/UPR). There are three heat shock transcription factors (HSFs) (HSF-1, -2, and -4) mediating transcriptional regulation of the human HSR. To identify the compounds that activate HSR signaling, HSE-bla HeLa cell line (Invitrogen, Carlsbad, CA, USA) containing a beta-lactamase reporter gene under the control of the heat shock response elements was used to screen Tox21 10K compound library. The cytotoxicity of the Tox21 compound library against the HSE-bla HeLa cell line was tested in parallel by measuring the cell viability using CellTiter-Glo assay (Promega, Madison, WI) in the same wells.
Tox21 Assay Protocol Summary: The CellSensor HSE-bla HeLa cells (Invitrogen, Carlsbad, CA, USA) were dispensed at 1500 cells/6uL/well into 1536-well black wall/clear bottom plates using a Multidrop combi (Thermo Fisher Scientific, Waltham, MA) dispenser. After the assay plates were incubated at 37 C and 5% CO2 overnight, 23 nL of compounds dissolved in DMSO, positive controls or DMSO only was transferred to the assay plate by a Pintool station (Kalypsys, San Diego, CA). The plates were incubated at 37 C for 5 h. After 1 uL of LiveBLAzerTM B/G FRET substrate was added using a Flying Reagent Dispenser (FRD, Beckman Coulter, Indianapolis, IN, USA), the plates were incubated at room temperature for 2.5 h, and fluorescence intensity was measured by an Envision plate reader (PerkinElmer, Shelton, CT). For cell viability readout that measures cytotoxicity, 3 ul/well of CellTiter-Glo reagent was added into the assay plates using a FRD. After 30 min incubation at room temperature, the luminescence intensity in the plates was measured using a ViewLux (PerkinElmer) plate reader.
A general note: qHTS replaces the single test concentration by a dilution series.
As for `CC(C)(C)CC(C)(C)c1ccc(OCCO)cc1`, the Potency result was “inactive”.
With `Cc1ccc(Nc2nccc(N(C)c3ccc4c(C)n(C)nc4c3)n2)cc1S(N)(=O)=O`, the Potency result was “inactive”.
Next, `NC(=O)N(O)[C@@H]1COc2cc(OCc3ccccc3)ccc21`: “inactive”; `CO[C@H]1C=CO[C@@]2(C)Oc3c(C)c(O)c4c(O)c(c5c(c4c3C2=O)=NC2(CCN(CC(C)C)CC2)N=5)NC(=O)/C(C)=C\C=C/[C@H](C)[C@H](O)[C@@H](C)[C@@H](O)[C@@H](C)[C@H](OC(C)=O)[C@@H]1C`: “inactive”.
As for `CCNC(=O)N1CCN(CCCC(c2ccc(F)cc2)c2ccc(F)cc2)CC1`, the Potency entry was “inactive”.
Take `CC1=CC(O)CC(C)(C)C1` (stereo not given): the Potency result is “inactive”.
Consider `CCCOc1ccc(S(=O)(=O)N2CCN(CC)CC2)cc1-c1nc2c(CC)n(Cc3ccccn3)nc2c(=O)[nH]1`, for which the Potency result is “inactive”.
Take `CCc1nn(CCCN2CCN(c3cccc(Cl)c3)CC2)c(=O)n1CCOc1ccccc1`: the Potency entry is “inactive”.
In the case of `O=S1OCCO1`, the Potency entry was “inactive”.
`CC1=CC(=O)CC(C)(C)C1(O)/C=C/C(C)=C\C(=O)O` (stereo not given): the Potency entry was “inactive”.
Take `NC(=O)Nc1ccc(Cl)c(Cl)c1`: the Potency entry was “inactive”.
Next, `O=C(CCCN1CCN(c2ccc(F)cc2)CC1)NC1c2ccccc2CSc2ccccc21` (stereo not given): “inactive”; `COc1cc2c(N3CCN(C(=O)Nc4ccc(OC(C)C)cc4)CC3)ncnc2cc1OCCCN1CCCCC1`: “inactive”; `CC(C)(CCl)c1ccccc1`: “inactive”.
On to `CCOC(=O)CC(=O)C(=O)OCC`, for which the Potency result is “inactive”.
With `CN1CCN(c2c(F)cc3c(=O)c(C(=O)O)cn4c3c2OCN4C)CC1`, the Potency entry was “inactive”.
To `CCc1c2c(nc3ccc(OC(=O)N4CCC(N5CCCCC5)CC4)cc13)-c1cc3c(c(=O)n1C2)COC(=O)[C@]3(O)CC` belongs “inactive”; to `Fc1ccccc1[C@@H](F)COC1CCC(Nc2ncnc3[nH]ncc23)CC1` (stereo not given in full), “inactive”.
To `Fc1c(F)c(F)c(Br)c(F)c1F` belongs “inactive”; to `CCn1nc(C)c2c1C(=O)NCC(c1ccc(O)cc1)=N2`, “inactive”; to `CC(=O)CC(c1ccc([N+](=O)[O-])cc1)c1c(O)c2ccccc2oc1=O` (stereo not given), “inactive”.
Next, `CCCCCCCCCCCC[N+](C)(C)CC(=O)[O-]`: “inactive”; `Oc1cc(O)c(Cl)cc1Cl`: “inactive”; `Cn1c(=O)c2c(ncn2CC(=O)O)n(C)c1=O`: “inactive”.
Regarding `CCC(C(=O)OCCOCCN(CC)CC)c1ccccc1` (stereo not given), the Potency entry was “inactive”.
Regarding `C[Si]1(C)O[Si](C)(C)O[Si](C)(C)O1`, the Potency entry is “inactive”.
For the compound `CCC(=O)OC/C=C/c1ccccc1`, the Potency result was “inactive”.
To `CC(CCO)CCc1ccccc1` (stereo not given) belongs “inactive”; to `Oc1ccc(Nc2ccccc2)cc1`, “inactive”; to `CCCCCCCCCCCCCCC[C@H](O)[C@@H](N)CO`, “inactive”.
Consider `COc1ccc(CCC(=O)c2c(O)cc(O[C@@H]3O[C@H](CO)[C@@H](O)[C@H](O)[C@H]3O[C@@H]3O[C@@H](C)[C@H](O)[C@@H](O)[C@H]3O)cc2O)cc1O`, for which the Potency result was “inactive”.
As for `COCCOC`, the Potency result was “inactive”.
`CCCCCCCC/C=C\CCCCCCCC(=O)OC(CO)CO`: the Potency is 43.6 µM (active).
Next, `CCOC(=O)/C=C/C(=O)O`: “inactive”.
`C[N+]1(C)CCC(=C(c2ccccc2)c2ccccc2)CC1`: the Potency result is “inactive”.
In the case of `O=C(O)C(Cc1cc(I)c(O)c(I)c1)c1ccccc1` (stereo not given), the Potency result was “inactive”.
As for `CNCCCC1c2ccccc2C=Cc2ccccc21`, the Potency entry was “inactive”.
Take `Cc1nccn1-c1ccc(Sc2cccc(C3(C(N)=O)CCOCC3)c2)cc1`: the Potency result is “inactive”.
To `CN1Cc2cc(C(=O)N3CCC(C4CCNCC4)CC3)ccc2N[C@@H](CC(=O)O)C1=O` belongs “inactive”; to `Cc1ccc(S)cc1`, “inactive”.

The record behind these values is PubChem BioAssay (Tox21).
